Experimental data reported in PubChem BioAssay (NCATS).
Results filed as inconclusive are left out. A call without a number means that no potency is given here. Calls of active or inactive are those of the source. Calls come from the whole dose curve; as a rule, active = well fitted inhibition curve with a large enough effect; inconclusive = small, poorly fitted or top-dose-only effect; inactive = no such curve, though single readings can be large or run the other way.

What follows are compounds tested on Zika virus NS2B-NS3 protease (unlinked complex) (assay: Primary screen GU Rhodamine qHTS for Zika virus inhibitors: Unlinked NS2B-NS3 protease assay (AID 1347159; note: nearly all actives have a fitted effect of over 60% in size)). Settings: Recombinant ZIKV NS2B-NS3 protease, Rhodamine110 substrate fluorescence; series mostly up to 107 µM.
Procedure, shortened: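 Percent inhibition derives from the 15-min fluorescence change (ex 480, em 540 nm), normalized to no-enzyme and no-inhibitor wells. Reactions contained 25 nM NS2B-NS3 complex and 1.5 microM substrate in 10 mM Tris-HCl pH 8.0.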

| SMILES | Potency |
| --- | --- |
| CC(C)(C)c1cc(Br)cc([C@H](CC(=O)O)NC(=O)CNC(=O)c2cc(O)cc(NC3=NCC(O)CN3)c2)c1 (some centres undefined) | inactive |
| COC(C(=O)N1Cc2[nH]nc(NC(=O)c3ccc(N4CCN(C)CC4)cc3)c2C1)c1ccccc1 (centres undefined) | inactive |
| CC1(C)CCC2(C(=O)OC3OC(CO)C(O)C(O)C3O)CCC3(C)C(=CCC4C5(C)CCC(OC6OC(C(=O)O)C(OC7OC(CO)C(O)C(O)C7O)C(OC7OC(CO)C(O)C(O)C7O)C6O)C(C)(C)C5CCC43C)C2C1 (centres undefined) | inactive |
| CCOc1cc2ncc(C#N)c(Nc3ccc(F)c(Cl)c3)c2cc1NC(=O)/C=C/CN(C)C | inactive |
| COc1cc(Br)c(S(=O)(=O)Nc2ccc(C(F)(F)F)c(O[C@@H]3CCN(C)C3)c2)cc1OC | inactive |
| CC(C)=CCC(O)/C(C)=C/CO[C@@H]1O[C@H](CO)[C@@H](O)[C@H](O)[C@H]1O (some centres undefined) | inactive |
| CC(=O)OC1C(O)C2C(C)C3=CC(=O)OC3(O)CC2C2(C)CCCC(C)(CO)C12 (centres undefined) | inactive |
| C[C@@H]1O[C@@H](O[C@H]2[C@H](O)[C@@H](O)[C@H](O[C@H]3[C@H](O[C@H]4CC[C@@]5(C)C(=CC[C@@H]6C5CC[C@]5(C)[C@@H]7[C@H](C[C@@H]65)O[C@]5(CC[C@@](C)(CO[C@@H]6O[C@H](CO)[C@@H](O)[C@H](O)[C@H]6O)O5)[C@H]7C)C4)O[C@H](CO)[C@@H](O)[C@@H]3O)O[C@@H]2CO)[C@H](O)[C@H](O)[C@H]1O (some centres undefined) | inactive |
| CC(C)c1nc(-c2ccc(NC(=O)Nc3cccc(C(F)(F)F)c3)c3ccccc23)c2c(N)nccn12 | inactive |
